Source: PubChem BioAssay (National Center for Advancing Translational Sciences (NCATS))
The full list was thinned out, with hits kept by preference.
TDP1 cell CPT: DT40-hTDP1 cell growth loss with CPT. chicken DT40 Tdp1-/-;hTDP1 cells + 20 nM CPT, ATP luminescence, 48 h. 12% of 420,000 active. Potency, µM (highest dose often 46.2 µM), without a hit: at the top dose activity change, negative = growth inhibition, hits mostly inhibitors; further: potency means the concentration at half of the fitted maximal effect; nearly all actives have a fitted effect of over 55% in size
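Cell growth measured by CellTiter-Glo luminescence after a minimum 48 h, 37 C compound exposure with 20 nM CPT in Tdp1-knockout DT40 cells stably expressing hTDP1, seeded 400/well; qHTS titration format.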
HT1080NT lethal: kills 2HG-producing HT-1080-NT fibrosarcoma cells | HT-1080-NT fibrosarcoma viability, CellTiter-Glo ATP luminescence, 48 h | Potency, µM (top dose mostly 46.1 µM), for inactives: top-dose activity, negative = less viability, actives largely listed as cytotoxic | 1.6% of 360,000 active;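 further: NT is the 2HG producing partner of a matched IDH1 knockdown line; potency means the concentration at half of the fitted maximal effect; 0% = DMSO-treated cells and -100% = media-only wells without cells; nearly all actives have a fitted effect of over 55% in size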
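A 48-hour cytotoxicity screen used HT-1080-NT cells plated 2 hours before compound delivery. ATP-based CellTiter-Glo luminescence measured viability, normalized to DMSO and no-cell controls.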
HT1080 IDH1KD tx: kills HT-1080 cells with IDH1 knockdown; Potency, µM (series often up to 46.1 µM), inactives show top-dose activity, negative = toxicity, actives largely listed as cytotoxic; AID 686971; HT-1080 IDH1 knockdown viability, ATP luminescence, 48 h; 2% of 360,000 active;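 further: potency means the concentration at half of the fitted maximal effect; 0% = DMSO wells and -100% = cell-free medium wells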
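IDH1KD HT-1080 cells, 750/well, RPMI + 5% FBS; compound pinned after 2 h settling; 48 h, 37 °C; CellTiter-Glo luminescence; % activity normalised to DMSO and no-cell wells; curves fitted, classed by r2 and efficacy.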
12-LOX inh: blocks human arachidonate 12S-lipoxygenase; purified 12hLO, xylenol orange hydroperoxide absorbance; Potency, µM (series often up to 108 µM), without a hit: top-dose activity change, negative = inhibition, actives largely listed as inhibitors; 1.1% of 580,000 active; further: potency means the concentration at half of the fitted maximal effect
Target sequence (P18054 whole entry, looked up): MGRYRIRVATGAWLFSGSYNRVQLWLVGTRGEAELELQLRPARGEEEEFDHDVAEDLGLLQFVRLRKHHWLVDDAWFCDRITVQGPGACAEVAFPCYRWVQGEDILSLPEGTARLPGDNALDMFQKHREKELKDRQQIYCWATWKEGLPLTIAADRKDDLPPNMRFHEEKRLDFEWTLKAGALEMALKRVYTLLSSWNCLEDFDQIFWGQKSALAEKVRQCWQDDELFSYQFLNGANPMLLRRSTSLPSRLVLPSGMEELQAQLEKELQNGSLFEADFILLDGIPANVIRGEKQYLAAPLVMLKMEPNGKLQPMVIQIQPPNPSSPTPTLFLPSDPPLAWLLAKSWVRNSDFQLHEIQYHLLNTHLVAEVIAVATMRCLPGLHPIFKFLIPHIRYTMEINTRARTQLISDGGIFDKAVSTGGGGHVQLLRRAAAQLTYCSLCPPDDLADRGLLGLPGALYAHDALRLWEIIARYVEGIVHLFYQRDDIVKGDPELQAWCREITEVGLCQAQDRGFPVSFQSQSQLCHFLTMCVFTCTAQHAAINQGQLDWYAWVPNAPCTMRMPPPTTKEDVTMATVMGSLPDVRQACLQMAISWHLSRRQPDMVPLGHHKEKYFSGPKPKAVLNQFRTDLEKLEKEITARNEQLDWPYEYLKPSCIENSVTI
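Purified human 12hLO at 150 nM in 25 mM Hepes, 0.01% Triton X-100, pH 7.0, preincubated 15 min at room temperature with compound. Reaction started with 40 uM arachidonic acid, 30 min at room temperature. Hydroperoxide measured by Fe-xylenol orange, 573/405 nm absorbance ratio.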
DT40 TDP1 no CPT: qHTS for Inhibitors of human tyrosyl-DNA phosphodiesterase 1 (TDP1): qHTS in cells in absence of CPT; 15% of 420,000 active; Potency, µM (titrated, usually from 46.2 µM), without a hit: at the highest dose activity change, negative = growth inhibition, hits mostly inhibitors; AID 686978, 2013; DT40 Tdp1-/- hTDP1 cells, no CPT, ATP luminescence, 48 h; further: potency means the concentration at half of the fitted maximal effect; nearly all actives have a fitted effect of over 55% in size
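Growth of hTDP1-complemented DT40 Tdp1-knockout cells is measured by ATP luminescence after at least 48 hr compound exposure at 37 °C, with DMSO substituting for the 20 nM CPT used in the parallel screen.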
IL-1B inflam inh: inflammasome signaling inhibition, IL-1 beta readout; 4.7% of 360,000 active; THP-1 LPS/ATP IL-1B secretion, AlphaLISA, 16 h; stronger effect = lower value; AID 743279; activity change, % at 57.5 µM; in the data active means activity change below about -50%; inconclusive means mostly about -30% to -49%
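Secreted IL-1B measured by AlphaLISA bead assay after 16 h compound exposure of THP-1 cells; compounds (final up to 57.5 uM) added 1 h before LPS (250 ng/mL) and ATP (1.25 mM) stimulation; lower signal means less secretion.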
The depositor's hits bear a star; ? = inconclusive; nt = no result shown; [ ] = another dose, or the depositor's remark. Unless noted, the call rests on the fitted dose curve; in most records, active means well fitted curve in the direction sought with a large enough effect; inconclusive means small, poorly fitted or top-dose-only effect, or another doubt; inactive means no such curve, though single readings can be large; an effect the other way counts as inactive or inconclusive. Unless noted, on the % scale 0 is the no-effect control and ±100 the full control effect.

SMILES	TDP1 cell CPT	HT1080NT lethal	HT1080 IDH1KD tx	12-LOX inh	DT40 TDP1 no CPT	IL-1B inflam inh
Cc1ccc(-c2cc(C(=O)NC(C)C)c3ccccc3n2)c(C)c1	nt	nt	nt	-2%	nt	nt
Cc1nc2ccccc2n1/N=C/c1ccc([N+](=O)[O-])s1	3.7µM*	?	?	4%	5.2µM*	?
CCc1ccccc1NC(=O)c1cc2c(Cl)nc3ccccc3c2s1	?	nt	nt	-27%	?	nt
Cc1ccccc1C1C2=C(CC(C)(C)CC2=O)OC2=C1C(=O)CC(C)(C)C2	nt	nt	nt	-3%	nt	nt
CCN(CCCNC(=O)c1cc2c(Cl)nc3ccccc3c2s1)Cc1ccccc1	?	nt	nt	?	23µM*	nt
CC(C)(C)c1ccc(SC2=C[C@@]3(O)CC[C@@H](O)[C@@](Sc4ccc(C(C)(C)C)cc4)(C2=O)[C@H]3O)cc1	4.6µM*	16µM*	15µM*	?	3.3µM*	-90*
Cc1ccccc1-n1c(SCCOc2ccccc2Cl)nnc1-c1ccc(C(C)(C)C)cc1	nt	nt	nt	-13%	nt	nt
Cc1cn2c(=O)c(S(=O)(=O)Nc3ccc(F)cc3F)c(C)nc2s1	-20%	nt	nt	-21%	?	nt
CCCn1c(=O)[nH]c(=O)c2c1nc(-c1ccc(OCC#N)c(OC)c1)n2CCOC	nt	nt	nt	14%	nt	nt
Cc1ccc(NC(=O)CSc2nc3ccccc3nc2N2CCOCC2)cc1	?	?	-21%	25%	16µM*	0
CCC(C)NCCOCCOc1ccc(Br)cc1 (centres undefined)	?	-17%	-1%	-33%	23µM*	?
COc1ccc(Cl)cc1NC(=S)NCCc1ccc(F)cc1	?	-1%	2%	nt	6%	4
Cc1ccccc1CNC(=O)C1CCN(c2nnc(-n3c(C)ccc3C)s2)CC1	16µM*	nt	nt	-6%	?	nt
Cn1c(SCC(=O)Nc2ccc(Br)cc2F)nc2c(=O)[nH]cnc21	nt	nt	nt	39%	nt	nt
O=C(CN1C(=O)C2C3C=CC(C3)C2C1=O)OCC(=O)c1ccc([N+](=O)[O-])cc1 (centres undefined)	?	4%	1%	-16%	?	-69*
COc1ccc(C2(C(=O)N3CCC(Cc4ccccc4)CC3)CCOCC2)cc1	nt	nt	nt	0%[6.33 µM]	nt	nt
O=C1C2C(C(=O)N1/N=C/c1cc([N+](=O)[O-])c(O)cc1O)C1C=CC2C12CC2 (centres undefined)	-1%	2%	1%	?	17%	20
Cc1ccc2nc(-c3ccc(NC(=S)NCC(C)(C)CN(C)C)cc3)sc2c1	6.5µM*	0%	9%	12%	6.5µM*	0
O=C(O)c1ccc(-c2ccc(Cl)cc2Cl)o1	-1%	1%	0%	?	-2%	-9
CCCCCn1c(CCNC(=O)CCC)nc2ccccc21	?	19%	7%	14%[57.4 µM]	16µM*	33
O=C(NC1CCCCC1)c1ccc(Cn2c(SCc3cccc(F)c3)nc3cccnc32)cc1	21µM*	nt	nt	6%	21µM*	nt
O=C(CSc1nc2cc([N+](=O)[O-])ccc2n1-c1ccccc1)NCc1ccc2c(c1)OCO2	15µM*	-3%	-3%	-25%	23µM*	7
COc1ccc(S(=O)(=O)Nc2ccc(S(=O)(=O)NCC3CCCO3)cc2)cc1 (centres undefined)	-10%	2%	0%	1%	7%	-16
Cc1ccccc1OCCN(C)Cc1cc(=O)oc2c(C)c(O)ccc12	nt	nt	nt	-24%	nt	nt
COc1ccc(/C=C2/SC(=S)N(n3c(C)ccc3C)C2=O)cc1	?	5%	-1%	-12%	15µM*	-8
